An excerpt weighted towards active compounds, which were near 19% of everything screened.
DT40 TDP1 CPT = DT40-hTDP1 cell growth loss with CPT; chicken DT40 Tdp1-/-;hTDP1 cells + 20 nM CPT, ATP luminescence, 48 h; Potency, µM (highest dose often 46.2 µM), without a hit: at the highest dose activity change, negative = growth inhibition, hits mostly inhibitors; AID 686979; actives 12% (n = 420,000); further: potency means the concentration at half of the fitted maximal effect; nearly all actives have a fitted effect of over 55% in size
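Chicken DT40 Tdp1-/- cells complemented with human TDP1, 400 cells/well, exposed to compounds plus 20 nM camptothecin for at least 48 h at 37 C; viability read as ATP content by CellTiter-Glo luminescence.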
IL1B secr inh = inhibitors of inflammasome signaling (IL-1 beta secretion) | THP-1 LPS/ATP IL-1B secretion, AlphaLISA, 16 h; active compounds read low | activity change, % at 57.5 µM | actives 4.7% (n = 360,000); in the data active means activity change below about -50%; inconclusive means mostly about -30% to -49%
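THP-1 cells pretreated 1 hr with compounds (up to 57.5 uM final), then stimulated with LPS (250 ng/mL final) plus ATP (1.25 mM final); secreted IL-1B measured by AlphaLISA after 16 hr, decreased signal indicating inhibition.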
HT1080NT lethal = kills 2HG-producing HT-1080-NT fibrosarcoma cells. actives 1.6% (n = 360,000). AID 686970. Potency, µM (titrated, usually from 46.1 µM), without a hit: at the highest dose activity, negative = less viability, most hits filed as cytotoxic. HT-1080-NT fibrosarcoma viability, CellTiter-Glo ATP luminescence, 48 h;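 further: NT is the 2HG producing partner of a matched IDH1 knockdown line; potency means the concentration at half of the fitted maximal effect; 0% = DMSO-treated cells and -100% = media-only wells without cells; nearly all actives have a fitted effect of over 55% in size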
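Fibrosarcoma NT cells, 750 per well in 5% FBS RPMI, were exposed to compound for 48 hours. Viability: CellTiter-Glo luminescence.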
HT1080 IDH1KD tx = HT-1080 IDH1 knockdown cell toxicity (counter line); HT-1080 IDH1 knockdown viability, ATP luminescence, 48 h; Potency, µM (top dose mostly 46.1 µM), without a hit: at the top dose activity, negative = toxicity, usual class: cytotoxic; actives 2% (n = 360,000); AID 686971;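 further: potency means the concentration at half of the fitted maximal effect; 0% = DMSO wells and -100% = cell-free medium wells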
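HT-1080-IDH1KD cells (IDH1 knocked down), 750/well in RPMI with 5% FBS, treated with compound 48 h at 37 degrees C. Viability by CellTiter-Glo luminescence, normalised to DMSO and no-cell wells; concentration-response curves classed.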
TDP1 cell noCPT = qHTS for Inhibitors of human tyrosyl-DNA phosphodiesterase 1 (TDP1): qHTS in cells in absence of CPT. actives 15% (n = 420,000). Potency, µM (doses to about 46.2 µM), for inactives: at the highest dose activity change, negative = growth inhibition, hits mostly inhibitors. DT40 Tdp1-/- hTDP1 cells, no CPT, ATP luminescence, 48 h; further: potency means the concentration at half of the fitted maximal effect; nearly all actives have a fitted effect of over 55% in size
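Luminescent ATP content (CellTiter-Glo) served as the growth readout. Knockout chicken DT40 cells expressing human TDP1 were exposed to compounds without camptothecin for a minimum 48 hr at 37 °C.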
* hit, by the source's call; i = inactive; ? = inconclusive; . = not tested or not shown. Unless noted, the call rests on the fitted dose curve; in most records, active means well fitted curve in the direction sought with a large enough effect; inconclusive means small, poorly fitted or top-dose-only effect, or another doubt; inactive means no such curve, though single readings can be large; an effect the other way counts as inactive or inconclusive. Unless noted, on the % scale 0 is the no-effect control and ±100 the full control effect.

SMILES | DT40 TDP1 CPT | IL1B secr inh | HT1080NT lethal | HT1080 IDH1KD tx | TDP1 cell noCPT
Cc1cn([C@H]2C[C@H](O)[C@@H](CNC(=O)[C@H](N)C3CC3)O2)c(=O)[nH]c1=O | -11.5% | -5.3 | -0.7% | 3.6% | 11.0%
CCn1c2c(c(=N)c3c1CCC3)CCC2 | -7.1% | -13.0 | 6.9% | 20.3% | -5.6%
COc1ccc(-c2noc(-c3ccc(NCC4CCCO4)c([N+](=O)[O-])c3)n2)cc1 (stereo not drawn) | -2.9% | . | . | . | ?
O=S(=O)(NCCN1CCCC1)c1ccc(C(F)(F)F)cc1 | -0.4% | 11.2 | 0.3% | 0.0% | -17.6%
COc1ccc(CN(Cc2ccccc2)C(=O)c2ccncc2)cc1COc1ccc(NC(C)=O)cc1 | ? | . | 0.0% | 3.1% | 11.2µM*
COc1cc(=O)n2c(c1C(=O)N(C)Cc1nonc1C)CCN(C(=O)c1cc(C)cc(C)c1)CC2 | 8.5% | . | . | . | -1.4%
OB(O)c1ccc(Cl)s1 | -0.4% | . | . | . | -11.6%
COc1ccc(CNS(=O)(=O)CCNCc2ccccc2OC)cc1 | -15.7% | 6.2 | 0.3% | 1.0% | -25.3%
CS(=O)(=O)N(CC(=O)NCc1ccc2c(c1)OCO2)Cc1ccccc1 | 29.1µM* | -5.3 | -12.7% | -6.8% | 20.6µM*
CCOCCn1c(CN(C)Cc2ccccc2)nc2c1c(=O)n(C)c(=O)n2C | ? | 43.0 | 0.2% | 2.2% | 23.1µM*
CC1(C)CC(NS(=O)(=O)c2ccc(Cl)cc2)CC(C)(C)N1 | 2.7% | -4.6 | -8.3% | -0.3% | -21.8%
O=S(=O)(c1ccccc1F)N1CCc2ccccc2C1 | -0.1% | 31.4 | -1.6% | 6.1% | -20.4%
COc1cc2c(cc1OC)C(c1cccs1)N(C(=O)c1ccncc1)CC2 (stereo not drawn) | 13µM* | 0.0 | ? | 13µM* | ?
COc1ccc2[nH]c(C)cc(=O)c2c1 | -24.7% | 17.7 | 11.6% | 12.8% | ?
Clc1ccc(CN2C3=NCCCN3c3ccccc32)cc1 | 25.9µM* | -28.8 | ? | -26.8% | 20.6µM*
COCCCn1c(SCC(=O)NC2CCS(=O)(=O)C2)nnc1-c1ccc(Cl)cc1 (stereo not drawn) | 5.1% | 3.2 | 3.5% | 11.5% | -9.4%
CCn1cnc2cc(NCc3cccs3)ccc21 | -24.6% | -2.3 | 13.1% | 9.8% | 3.0%
Cc1cc(NCc2ccc(Cl)cc2)n2cnnc2n1 | 20.6µM* | . | . | . | 8.2µM*
COc1ccc(OC)c(-c2cc(C(=O)NC(C)c3ccccc3)no2)c1 (stereo not drawn) | 4.11µM* | . | . | . | 4.11µM*
Cc1ccc(-n2nc3c(=O)n(CCCC(=O)NCc4ccc(Cl)cc4)nc(C)c3c2C)cc1 | 23.1µM* | -1.9 | -0.1% | -1.3% | 13µM*
COc1cccc(CN2CCC(C(=O)N3CCC(C)CC3)CC2)c1 | 7.4% | 3.1 | 4.2% | 2.4% | -5.2%
Oc1cccc(-c2nc3ccc4ccccc4c3c3c2CCC3)c1 | ? | 0.0 | ? | ? | 20.6µM*
COc1ccc(NC(=O)c2ccc(Oc3ncccn3)cc2)cc1 | -34.3% | -19.3 | 19.1% | 21.1% | -15.4%
O=C(CCN1C(=O)/C(=C\c2ccccc2Cl)SC1=S)Nc1cccnc1 | -14.8% | -52.5* | 7.7% | 11.5% | ?

Compound activity as filed in PubChem BioAssay.
